This is an account of results in PubChem BioAssay (Tox21).

Inconclusive results are not listed. Unmarked numbers belong to inactive results. Active and inactive are the calls of the source. Calls come from the whole dose curve; as a rule, active = well fitted inhibition curve with a large enough effect in the repeat runs; inconclusive = weak or mixed curves; inactive = no such curve, though single readings can be large or run the other way.
% is set by controls: 0 for no effect and ±100 for the full control effect; potency is the fitted concentration of half-maximal effect.

Sequence of Cytochrome P450 1A2 (Homo sapiens) (P05177 whole entry, looked up): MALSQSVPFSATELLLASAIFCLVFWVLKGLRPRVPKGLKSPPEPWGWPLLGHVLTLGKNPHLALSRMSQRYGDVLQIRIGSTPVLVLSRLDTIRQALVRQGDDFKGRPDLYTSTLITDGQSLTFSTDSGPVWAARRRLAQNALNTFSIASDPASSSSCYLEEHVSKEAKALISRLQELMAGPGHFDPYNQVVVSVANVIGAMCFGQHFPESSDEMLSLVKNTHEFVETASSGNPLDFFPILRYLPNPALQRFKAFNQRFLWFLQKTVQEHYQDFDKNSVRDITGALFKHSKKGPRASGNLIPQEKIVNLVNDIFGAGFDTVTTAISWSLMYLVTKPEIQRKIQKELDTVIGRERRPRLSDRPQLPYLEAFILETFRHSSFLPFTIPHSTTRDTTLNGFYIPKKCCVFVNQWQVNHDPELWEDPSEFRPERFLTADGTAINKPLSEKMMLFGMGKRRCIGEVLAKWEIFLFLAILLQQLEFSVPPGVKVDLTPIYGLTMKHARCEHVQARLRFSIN

This test concerns the target Cytochrome P450 1A2 (Homo sapiens) (UniProt P05177). Briefly: Cytochrome P450 Family 1 Subfamily A Member 2 (CYP1A2) small molecule antagonists: luciferase reporter qHTS assay (AID 1671199). Note: nearly all actives have a fitted effect of over 50% in size. The following applies: P450-Glo CYP1A2 enzyme, luciferin luminescence, 1 h; series mostly up to 115 µM; activity change, negative = inhibition: at the top concentration. The text has this:
National Center for Advancing Translational Sciences [NCATS]
U.S. Environmental Protection Agency [EPA]
National Institutes of Environmental Health Sciences [NIEHS]
National Toxicology Program [NTP]
U.S. Food and Drug Administration [FDA]
Cytochrome P450 (CYP) enzymes are membrane-bound hemeproteins that play a key role in metabolism of drugs and xenobiotics. Evaluation of the effect of chemicals on CYP isozymes is useful to minimize the adverse drug reactions and toxicities in drug development process. Tox21 chemicals were tested for their effect on CYP enzyme activities by using P450-Glo (TM) screening systems (Promega Corporation, Madison, WI). These systems provide a luminescent method containing proluciferin substrates and are converted to luciferin products by CYP isozymes. The luciferin products formed are detected with a luciferin detection reagent, and the amount of light produced is proportional to CYP activity. P450-Glo (TM) CYP1A2 screening system (Catalog. No. V9770) was used to detect the compounds that interfere in CYP1A2 activity. The positive control compound used for CYP1A2 assay is furafylline (Sigma-Aldrich, St. Louis, MO).
Tox21 Assay Protocol Summary:
Two ul of enzyme-substrate mix was dispensed into medium binding white/solid 1536-well plates (Greiner Bio-One North America Inc., Monroe, NC) using a BioRaptr Flying Reagent Dispenser (FRD, Beckman Coulter, Brea, CA). Compounds dissolved in DMSO and positive control (furafyllline) were transferred to the assay plates at 23 nl using a Pintool station (Wako, San Diego, CA). The assay plates were incubated at room temperature for 10 min. Then 2 ul of NADPH regeneration solution was added to each well of the assay plates using an FRD and incubated at room temperature for 1 h. The reaction was stopped by adding 4 ul of detection reagent using an FRD and after 20 min incubation at room temperature the luminescence signal was measured using a ViewLux plate reader (Perkin Elmer, Shelton, CT). Data were expressed as relative luminescence units.
(In general: Reporter assays use an easily measured gene product as a stand-in for the process of interest.)
As for `CCC(C(=O)OCCN1CCOC(c2ccccc2)C1C)c1ccccc1` (stereo not given), the “activity change, negative = inhibition” value is 5.53% [at 53 µM].

For the compound `O=C1NC(c2ccccc2)(c2ccccc2)C(=O)N1COP(=O)(O)O`, the “activity change, negative = inhibition” value is 4.05% [at 53 µM].

As for `CCCCOCC(C)O` (stereo not given), the “activity change, negative = inhibition” value was -10.1%.

`CC(=O)C1C(=O)C=C(C)OC1=O` (stereo not given): the “activity change, negative = inhibition” value was -13.8%. On to `C/C=C(\C)C(C)=O`, for which the “activity change, negative = inhibition” value is -14.6%. As to `CNCCS(=O)(=O)O`, the Potency is 35.9 µM (active). The same measure, in the same setting: the figure for `CC(=O)CCC1=C(C)CCCC1(C)C` is 39.9 µM (active). Take `N#Cc1cscn1`: the “activity change, negative = inhibition” value is -18.8%. The same measure, in the same setting: under `CCCC(CC)c1ccccc1` (stereo not given) stands -19.1%; under `C=CC(=O)CCCCC`, -13.7%. Consider `COc1c2occc2c(OC)c2c(=O)cc(C)oc12`, for which the Potency is 0.144 µM (active). Consider `[O-][n+]1cccc(/C(Cl)=N/OC[C@@H](O)CN2CCCCC2)c1`, for which the “activity change, negative = inhibition” value is 13.8% [at 53 µM]. Same read-out and setting: under `Cc1ccnc(N)c1` stands -17.3%; under `CCCCCCCCCCCCCCCCCC#N`, -3.44%. Regarding `CCO[Si](CC)(OCC)OCC`, the “activity change, negative = inhibition” value is -23.2%. The same measure, in the same setting: the figure for `C=CCCCC` is -15.1%. The same measure, in the same setting: under `COC(=O)/C=C\C(=O)O` stands -15.4%. Turning to `O=C(CN1CCNCC1)NC1CCCCC1`, the “activity change, negative = inhibition” value is 3.92% [at 53 µM]. With `CC1=C(C(=O)O)N2C(=O)[C@@H](NC(=O)[C@H](N)C3=CCC=CC3)[C@H]2SC1`, the “activity change, negative = inhibition” value is -0.238% [at 53 µM]. In the case of `CC(C)Cn1cnc2c1c(=O)n(C)c(=O)n2C`, the Potency is 15.5 µM (active). Turning to `COC(=O)CCCCC(CCSS/C(CCO)=C(\C)N(C=O)Cc1cnc(C)nc1N)SC(C)=O` (stereo not given), the “activity change, negative = inhibition” value is -27% [at 53 µM]. Same read-out and setting: the figure for `OCC(O)CN1CCN(c2ccccc2)CC1` (stereo not given) is -7.03% [at 53 µM].

For `O=[N+]([O-])c1c(Cl)cc(Cl)cc1Cl`, the Potency was 39.5 µM (active).

Regarding `O=C(Cn1ccnc1[N+](=O)[O-])NCc1ccccc1`, the “activity change, negative = inhibition” value is -15.9% [at 53 µM]. On the same count and under the same terms, the figure for `CN(C)CCOC(=O)C(c1ccccc1)C1(O)CCCC1` (stereo not given) is -13.8% [at 53 µM]; for `CN(C)CCCO[C@@H]1[C@H]2OC(C)(C)O[C@H]2O[C@@H]1C(O)CO` (stereo not given in full) it is 8.39% [at 53 µM]; for `Cc1c(NC(=O)c2cccnc2)c(=O)n(-c2ccccc2)n1C` it is -24% [at 53 µM].

In the case of `CC(C)OC(=O)CCC(=O)OC(C)C`, the “activity change, negative = inhibition” value is -8.58%.

With `COC(=O)c1ccccc1C(=O)O`, the “activity change, negative = inhibition” value is -24.1%. Turning to `NCCOCCN`, the Potency is 17.8 µM (active). With `CC(=O)CC(=O)Nc1ccc(C)cc1C`, the Potency is 15.9 µM (active).

As for `OC[C@H]1O[C@@H](O[C@@H]2[C@@H](CO)O[C@](O)(CO)[C@H]2O)[C@H](O)[C@@H](O)[C@H]1O`, the “activity change, negative = inhibition” value is -1.29% [at 53 µM]. For the compound `Fc1ccccc1`, the “activity change, negative = inhibition” value was -18.3%.

For `CCC(C)C(=O)OCCc1ccccc1` (stereo not given), the “activity change, negative = inhibition” value was -16.6%.

On to `C=CCSSCCC`, for which the “activity change, negative = inhibition” value was -11.1%. The same measure, in the same setting: the figure for `CC12CCC(C1)C(C)(C)C2O` (stereo not given) is -12.7%; for `Cc1ccc(C)c([N+](=O)[O-])c1` it is -11.8%. For `CN(C)C(C)(C)CO`, the “activity change, negative = inhibition” value is -12.6%. For `CC1=C(O)C(=O)C(C)O1` (stereo not given), the Potency is 28.9 µM (active). The same measure, in the same setting: under `c1ccc(B(c2ccccc2)c2ccccc2)cc1` stands 22.4 µM (active).
